aDG glyco act: alpha-DG glycosylation activation; Pro5-aDG cells, alpha-DG glycosylation AlphaScreen (IIH6); 0% Pro5, 100% B10-LARGE cell signal; activation, % at 10 µM; 0.22% of 360,000 active; AID 624168;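 active means activation of at least 8% versus controls, or a plate z-score of at least 8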;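 further: Pro5 are CHO cells carrying HIG-tagged alpha-DG that lacks glycosylation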
COUP-TFII inh: inhibitors of human COUP-TFII (NR2F2); 0.7% of 370,000 active; AID 686940; inhibition, % at 8.6 µM; HEK293T NGFI-A luciferase reporter, luminescence;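 active means inhibition above a per-plate cutoff, mean inhibition of test wells between control levels plus 3 SD, cut at about 38% in these data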;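 further: cells cotransfected with COUP-TFII expression vector driving the NGFI-A reporter; 0% = median of COUP-TF2 test wells and 100% = reporter-only cells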
Gli-Sufu block: antagonists of Gli-Sufu signaling | Sufu-KO-LIGHT fibroblasts, Gli luciferase reporter luminescence | 0.74% of 340,000 active | AID 588413 | inhibition, % at 5 µM;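 active means inhibition above about 55%, limit read from the data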;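 further: 0% = DMSO-treated cells and 100% = wells with medium but no cells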
GalR3 antag: blocks the human galanin receptor 3. O60755. inhibition, % at 3 µM. AID 651719. 0.44% of 360,000 active. HEK293 GalR3-CNG cAMP membrane potential fluorescence; galR3 body fused to GalR1 C-terminus;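 active means inhibition above the screen-wide average plus 3 SD, cut at about 13% in these data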;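 further: forskolin and galanin both at EC90 stimulate the cells; cAMP rise reported by CNG channel membrane potential dye signal; 0% = forskolin plus galanin with DMSO and 100% = forskolin alone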
Target sequence (O60755 1-299 limits assumed): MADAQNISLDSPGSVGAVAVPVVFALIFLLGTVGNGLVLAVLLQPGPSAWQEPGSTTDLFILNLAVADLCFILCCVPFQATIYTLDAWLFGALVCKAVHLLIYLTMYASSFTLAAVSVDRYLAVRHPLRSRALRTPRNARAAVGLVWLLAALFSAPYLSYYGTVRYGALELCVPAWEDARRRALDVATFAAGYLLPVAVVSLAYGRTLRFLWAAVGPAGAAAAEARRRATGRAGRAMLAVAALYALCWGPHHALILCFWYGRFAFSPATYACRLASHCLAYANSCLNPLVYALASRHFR
Env fusion inh: blocks HIV Env-driven cell-cell fusion | HeLa-JRFL Env/CEM21 cell fusion, luciferase | inhibition, % at 12.3 µM | 1.1% of 360,000 active | AID 651610;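 active means mean replicate inhibition score of at least 50 and every replicate individually at or above 50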;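 further: 0% = plate neutral controls and 100% = maraviroc near 300 nM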
Gli antag conf: Gli-SUFU antagonism confirmation, single concentration. shares compounds with Gli-Sufu block. Sufu-KO-LIGHT cells, Gli luciferase reporter, luminescence. inhibition, % at 5 µM. 40% of 2,500 active;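 active means mean inhibition at 5 µM reaching about 45%, limit read from the data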;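 further: plate controls were DMSO-treated cells for no effect and wells lacking cells for full effect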
Gli cytotox: counter-screen for Gli-SUFU antagonists: cytotoxicity | shares compounds with Gli-Sufu block | Sufu-KO-LIGHT cells cytotoxicity, ATP luminescence | cytotoxicity, % at 5 µM | 32% of 2,500 active | AID 651994;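 active means mean cytotoxicity at 5 µM above about 25%, limit read from the data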;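 further: cells exposed to compound overnight for roughly 16 to 18 hours; plate controls were DMSO wells with cells for no effect and medium without cells for full effect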
Wnt3a cs: counter-screen for Gli-SUFU antagonists: Wnt3a reporter inhibition; Wnt-LIGHT cells, Wnt3a-driven luciferase reporter, luminescence; 20% of 2,500 active; inhibition, % at 6.25 µM; shares compounds with Gli-Sufu block; AID 651995;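 active means mean inhibition above about 25%, limit read from the data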
* marks the source's active call; other numbers are inactive results; ? = inconclusive; . = no result given; [ ] = another dose, or the depositor's remark. An excerpt weighted towards active compounds, which were near 2.1% of everything screened.

SMILES	aDG glyco act	COUP-TFII inh	Gli-Sufu block	GalR3 antag	Env fusion inh	Gli antag conf	Gli cytotox	Wnt3a cs
COc1ccc([Si](C)(C)[C@H]2[C@H](CCn3cc([C@H](O)c4ccccc4)nn3)O[C@@]3(C(=O)N(Cc4cccc(N5CCOC5=O)c4)c4ccccc43)[C@@H]2C)cc1	.	.	.	.	2[16.7 µM]	.	.	.
O=C(NCCCN1CCOCC1)c1ccc(CSc2ccc(Cl)cc2)cc1	0	5	57*	-4	5	22	16	-50
CC(C)NC(=O)Nc1ccc2c(c1)CC(=O)N([C@@H](C)CO)C[C@H](C)[C@@H](CN(C)C)O2	.	.	.	.	14[16.7 µM]	.	.	.
COc1ccc(N2CCN(C(=O)NCc3ccc(OC)c(Cl)c3)CC2)cc1	0	12	56*	-1	13	25	9	-8
Cc1ccc(NC(=O)C2CCN(S(=O)(=O)c3ccc4c(c3)NC(=O)C(C)S4)CC2)cc1C (configuration not stated)	2	22	14	1	-5	.	.	.
OC[C@@H]1CN(Cc2ccccc2)C[C@H](n2cnc3c(NCc4ccc(F)cc4)ncnc32)O1	0	-13	.	-9	-5	.	.	.
CCN(CC)S(=O)(=O)c1cccc(NC(=O)/C=C/c2cccc([N+](=O)[O-])c2)c1	0	10	51	0	22	23	14	-45
CC(=O)N(C)C[C@@H]1Oc2cc(C#CC3CCCC3)ccc2S(=O)(=O)N([C@@H](C)CO)C[C@H]1C	.	.	.	.	11[16.7 µM]	.	.	.
COCC(=O)Nc1ccc2c(c1)C(=O)N(C)[C@H]1CC[C@@H](CC(=O)NCc3cccc(F)c3)O[C@@H]1CO2	.	.	.	.	-10[16.7 µM]	.	.	.
COc1ccccc1-n1c(-c2cccnc2)n[nH]c1=S	0	14	5	-7	0	.	.	.
Cc1cc(C(=O)NC2CCCN(Cc3ccc(Cl)cc3)C2)n(C)n1 (configuration not stated)	0	23	57*	-6	-63	19	20	-3
CCCCCCCCN1C(=O)[C@@H](CC(=O)NCCCOCCCC)C[C@@]2(C(=O)OC)C1=C[C@H](C(C)(C)C)O[C@@H]2C	.	3	.	1	28	.	.	.
CCCc1cc(=O)oc2cc(C)cc(OCC(=O)N3CCC(C(=O)O)CC3)c12	0	10	55	-7	.	19	-3	12
COc1ccc(-c2c[n+](CC(=O)c3ccccc3)c3n2CCCCC3)cc1	0	8	50	-6	5	55*	25	-13
Cc1ccc2c(c1)NCC(C(=O)NC1CCCCC1)O2 (configuration not stated)	0	.	52	.	.	9	-4	-4
C[C@H](CO)N1C[C@H](C)[C@@H](CN(C)C(=O)c2ccncc2)OCCCC[C@H](C)Oc2ccc(NC(=O)NC3CCCCC3)cc2C1=O	.	.	.	.	-4[16.7 µM]	.	.	.
CCOC(=O)C1=CN(Cc2ccco2)S(=O)(=O)N(CC)C1c1ccc(F)c(Cl)c1 (configuration not stated)	0	16	10	-6	-2	.	.	.
C[C@H]1CN([C@@H](C)CO)C(=O)c2cc(C3=CCCCC3)cnc2O[C@@H]1CN(C)C(=O)CN1CCOCC1	.	.	.	.	4[16.7 µM]	.	.	.
COC(=O)c1cnc(Oc2ccc(NC(=O)NC(=O)c3c(OC)cccc3OC)cc2)cc1C(F)(F)F	0	18	52	2	-128	53*	58*	-31
O=c1c2ccccc2sc2c(CO)ccc(NCCN3CCCCC3)c12	0	-3	53	-5	7	41	20	-155
O=C(CSc1nc2ccccc2c(=O)n1-c1ccccc1)N1CCc2ccccc2C1	0	14	67*	-13	.	74*	40*	0
Cc1ccc(S(=O)(=O)N2CCSC2)cc1C	0	-9	56*	-3	.	13	8	12
COc1ccc(N(CC(=O)Nc2nccs2)S(=O)(=O)c2c(C)nn(C)c2C)cc1	6	4	58*	.	-14	32	4	3
CC#CC[N+](C)(C)CCCCCCCCCC	0	34	68*	-2	14	79*	43*	35*
CCC(=O)Nc1ccc2c(c1)C(=O)N(C)C[C@@H](OC)[C@H](C)CN(C(=O)c1ccncc1)[C@@H](C)CO2	.	.	.	.	-6[16.7 µM]	.	.	.
SMILES	aDG glyco act	COUP-TFII inh	Gli-Sufu block	GalR3 antag	Env fusion inh	Gli antag conf	Gli cytotox	Wnt3a cs
O=C(Nc1nc(-c2cccs2)cs1)c1ccc(S(=O)(=O)N2CCCC2)cc1	0	30	14	-6	?	.	.	.
CCOc1ccccc1NC(=O)CCn1ccnc1	0	8	58*	-10	-11	15	19	-6
O=C(C[C@@H]1C=C[C@@H](NC(=O)c2ccc(F)cc2)[C@@H](CO)O1)NCCc1ccncc1	.	.	.	.	-21[16.7 µM]	.	.	.
Clc1ccc(-c2c[n+](Cc3cccc(Cl)c3)c3n2CCC3)cc1	0	11	54	-6	-6	51*	29*	-26
CCCN(C)C[C@H]1Oc2ncc(-c3ccccc3F)cc2C(=O)N([C@@H](C)CO)C[C@@H]1C	.	.	.	.	13[16.7 µM]	.	.	.
Cc1ccc(Cn2nnc3c(=O)[nH]c(C4CCN(S(=O)(=O)c5ccccc5F)CC4)nc32)cc1	0	2	51	-7	-3	13	2	-9
C#CC[N+](C)(C)CCCCCCCCC	0	10	25	-2	28	.	.	.
COc1cc(OC)cc(C(=O)N2CC(=O)Nc3ccccc32)c1	0	-16	55	-1	-40	29	48*	-50
CN1/C(=C\C(=O)COC(=O)CNC(=O)c2ccccc2F)C(C)(C)c2ccccc21	0	-8	2	0	-14	.	.	.
Cc1nn(-c2ccccc2)c(C)c1/C=N/NC(=O)c1cc(-c2ccc(Br)s2)[nH]n1	0	5	2	-1	-173	.	.	.
O=C(Nc1cc(F)ccc1F)N[C@H]1C=C[C@@H](CC(=O)N2CCc3ccccc3C2)O[C@@H]1CO	.	.	.	.	-463[16.7 µM]	.	.	.
Cc1ccc2oc(=O)c3cnn(CC(=O)NC4CCCCC4C)c3c2c1 (configuration not stated)	0	-18	99*	3	4	20	11	1
COc1cc(NC(=O)CSc2nc(C)cc(C)n2)cc(OC)c1OC	1	3	52	-2	9	10	3	-9
O=c1[nH]c(Nc2nc3ccccc3o2)nc2c1CCCC2	1	-14	62*	-4	.	64*	39*	44*
COc1ccc(OC)c(/C=C2\SC(N3CCCC(C)C3)=NC2=O)c1 (configuration not stated)	0	20	64*	-2	?	14	12	-22
O=C(O)c1cc2nc(C3CC3)cc(C(F)(F)F)n2n1	0	8	56*	-1	12	15	-10	10
COc1ccc(OCC(O)Cn2c(=N)n(CCN3CCOCC3)c3ccccc32)cc1 (configuration not stated)	0	-20	63*	-5	-31	18	17	-19
